The record followed here is the supplement of paper PMC6555819.

For this assay, the system named is VDR:RXRa (NR concentration 270 nM, RXRa partner concentration 90 nM). Briefly: PBM binding z-score (relative to random genomic background probes); higher = stronger binding; sequences stand for … in GC…GCGATTGACAGCGTAGAATGAAGG
As for the experimental part:
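Protein-binding microarray (Agilent 4x180K custom design, double-stranded 60-nt probes: 5' GC cap, 34-nt variable region, 24-nt constant primer region; full probe sequence given). Purified or IVT nuclear receptor:RXRα heterodimers (3:1 NR:RXRα, mostly 270:90 nM) or homodimers were incubated for 1 h in PBS with 2% milk and no ligand, then detected with Alexa488 antibodies. Fluorescence from o1-orientation probes (~5 replicates averaged) was converted to z-scores against 500 random hg19 background probes. Variable regions are seed direct-repeat (DR0–DR5) sites, all their single-nucleotide variants and half-site ablations.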
In the case of ACAGACAGGTGATGAAGGAAACTCAGGCTATCAT, the PBM binding z-score was -0.266. Take CCTAGCAGGCCAGGGACACTCAAGCATTTCGCTT: the PBM binding z-score was -0.417. The result for CGTCCAAGGTCATGGTCAGTGAAAGAGACTCGAA reads 4.3; that for TCATATAGGTAAATGCTAGGTGAAAGTACGATCT, 1.15; that for CCGCGGAGGACAACAGGAGGTCAGAGCTGCCAGA, 1.8. For CCTAGCAGGCCAATCTGGCTCACTCAAGGCTTGA, the PBM binding z-score was -0.563.

For CAAACTAGGTCACCGGAGGGTCAAAGTCCGCATG, the PBM binding z-score is 5.82.

In the case of ACTATTAGTTGATTTAGGGCAACCGATACGACGC, the PBM binding z-score was 0.131.

As to TCATATACGTAAACAGGTGAAAGTCCGTAAGTTA, the PBM binding z-score was 1.38. For TCGAGTAGGTTACCAATGGGGCATTCAGCTTTCT the value was 0.0745; for CCTACTGGGCCAGTCAGAGGTCATTGATCATATG, 3.67. For TCTAGTTGGTCACGGAGGTCACATACGACGGGTA the value was 5.92.

As for ATCTCTAGGAAAGACTCAGTTCAGTGAAGAACGC, the PBM binding z-score worked out at 0.436. The result for CTCGAAAGGTCGTGCTCAGGTGAGCATACCAAAC reads 3.27; that for TCTTGTAGATCAATAGAGGTTAGGAAAGTGCGCT, 1.05. For GCTTGTAGTTCAAGGTTAAGAAAGACTAAGCTAA the value was 1.46; for ATATGTAGGTTACATCCGGCTCATTCAGGCTATG, 0.412; for CCGACTGGTGCATAAGGTTACCATAAGCCAGCCC, 0.347.

Sequence TGAATGTGGTTAAAGATCAGGGAACGTGGCGTCG returned a PBM binding z-score of -0.219. The result for GCTTGTAGATCAAGGCTAAGAAAGACTAAGCTAA reads -0.679; that for GCGACTGGGGCATAGCAGGTTACCATAAGGTTGG, -0.336; that for CATACAGGGTCAGCTAGGCCAGAGTGGGGACGGC, 4.01. For CCTAGCAGGCCAATCTTGGTCACTCAAGGCTTGA the value was -0.601; for CGACCTAGGTCATTGACAGGACAGTGAATAGTAA, 2.97. The result for TCTGCTAGGGCAACGATGGTCAGCTAATCTGCTA reads -0.552; that for CCTAGTTGGTCAAGGTCAAACACGCTATAGGTAC, 4.47. Regarding TCTATTAGTTGAAGGGCAATCGACGAGTCCGTTT, the PBM binding z-score came to 1.02. The result for TCTATGAGTTGAAGGGCAACCGACGAGTCCGTTT reads 0.953; that for CCTTACGGGTCAAGGTTAGAGCACGGGTGGTACG, 3.08. Turning to GCTTACGGGTCAAGGGTTATAGCATGAATAGAAT, the PBM binding z-score was 4.33. Consider CCGGCTGGGGCAGAAAGGTTACCATACCATCCGG, for which the PBM binding z-score came to 0.63. CGATCTAGGTCATCCAGGACAGTGAATACATTGA returned a PBM binding z-score of 4.67. For TCATATAGGTAAAAAGTGAAAGTCGGTGTGGTAA, the PBM binding z-score is 0.783. The result for CTCGAAAGGTCGGTTGAGATGAGTATACGGATAA reads 0.961; that for ATACCAAGGTGATCGTGAGGTAGTTGATACTAAC, -0.169. For TCTTCTAGATCAAAGGTTAAGAAAGCCGAAGCCT the value was 1.58; for CCTAGTTGGTCAAGGTCACAGACGCTATAGGTAC, 4.29.

In the case of CTCGGAAGGTCGTGCTCAGGTGAGTATACCAAAC, the PBM binding z-score is 1.58.

The sequence GCAGACAGGTGAAACGCAGGTAACTAAGGGTGGC returned a PBM binding z-score of -0.407. For GCTGCTAGGTCAGGTCGGTCAGCTAACGGGTACG the value was 1.09.
